In publication PMC8384837, “Expanding the binding specificity for RNA recognition by a PUF domain”:

Tests used:
Experiment in all cases: yeast three-hybrid, YBZ-1, SC-Leu-His + 0.5 mM 3-AT, 4 days
Conditions in all cases: tags: N-Gal4 AD-HA kept; label: inside an RPR1-promoter hybrid RNA with tandem MS2 sites; ssRNA
PUM1 PUF domain R1-KLC = PUM1 PUF domain R1-KLC (Homo sapiens, UniProt Q14671 828-1176, S863K;R864L;Q867C)
In short: (§1)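 Pumilio-1 PUF domain libraries, randomized at the three base-contacting residues of each repeat, were co-expressed with matching RNA elements from a centromeric plasmid in strain YBZ-1, which carries a LexA–MS2 coat fusion and a HIS3 reporter. Transformants grew for four days on SC-Leu (input) or on SC-Leu-His + 0.5 mM 3-AT (selection), and the repeat regions were PCR-amplified and Illumina-sequenced. The interaction score is the log change in variant frequency from input to selection. That logarithm is base 2, with a pseudocount of 1 where a variant was absent.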

PUM1 PUF domain R8-KYK = PUM1 PUF domain R8-KYK (Homo sapiens, UniProt Q14671 828-1176, N1122K;Q1126K)
In short: as §1

PUM1 PUF domain R5-PRS = PUM1 PUF domain R5-PRS (Homo sapiens, UniProt Q14671 828-1176, C1007P;Q1011S)
In short: as §1

PUM1 PUF domain R8-GHR = PUM1 PUF domain R8-GHR (Homo sapiens, UniProt Q14671 828-1176, N1122G;Y1123H;Q1126R)
In short: as §1

PUM1 PUF domain R8-RYW = PUM1 PUF domain R8-RYW (Homo sapiens, UniProt Q14671 828-1176, N1122R;Q1126W)
In short: as §1

PUM1 PUF domain R5-KYC = PUM1 PUF domain R5-KYC (Homo sapiens, UniProt Q14671 828-1176, C1007K;R1008Y;Q1011C)
In short: as §1

PUM1 PUF domain R5-FRW = PUM1 PUF domain R5-FRW (Homo sapiens, UniProt Q14671 828-1176, C1007F;Q1011W)
In short: as §1

PUM1 PUF domain R4-DRC = PUM1 PUF domain R4-DRC (Homo sapiens, UniProt Q14671 828-1176, N971D;H972R;Q975C)
In short: as §1

PUM1 PUF domain R6-VFI = target: T1, PUM1 PUF domain R6-VFI (Homo sapiens, UniProt Q14671 828-1176, N1043V;Y1044F;Q1047I)
T1 sequence: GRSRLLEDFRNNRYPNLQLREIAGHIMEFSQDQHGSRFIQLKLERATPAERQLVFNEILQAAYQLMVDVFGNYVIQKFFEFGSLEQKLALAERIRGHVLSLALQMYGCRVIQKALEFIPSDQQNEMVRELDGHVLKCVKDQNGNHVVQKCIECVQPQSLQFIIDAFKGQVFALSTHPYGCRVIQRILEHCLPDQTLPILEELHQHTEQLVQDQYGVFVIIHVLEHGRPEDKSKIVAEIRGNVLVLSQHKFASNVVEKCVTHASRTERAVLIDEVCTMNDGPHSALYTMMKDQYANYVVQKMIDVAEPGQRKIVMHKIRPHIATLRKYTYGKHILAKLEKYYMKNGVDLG
In short: as §1

PUM1 PUF domain R4-WAA = PUM1 PUF domain R4-WAA (Homo sapiens, UniProt Q14671 828-1176, N971W;H972A;Q975A)
In short: as §1

PUM1 PUF domain R3-SNR = PUM1 PUF domain R3-SNR (Homo sapiens, UniProt Q14671 828-1176, C935S;R936N;Q939R)
In short: as §1

PUM1 PUF domain R3-LSC = PUM1 PUF domain R3-LSC (Homo sapiens, UniProt Q14671 828-1176, C935L;R936S;Q939C)
In short: as §1

PUM1 PUF domain R3-MSR = PUM1 PUF domain R3-MSR (Homo sapiens, UniProt Q14671 828-1176, C935M;R936S;Q939R)
In short: as §1

PUM1 PUF domain R7-ENR = PUM1 PUF domain R7-ENR (Homo sapiens, UniProt Q14671 828-1176, S1079E;E1083R)
In short: as §1

PUM1 PUF domain R5-KWA = PUM1 PUF domain R5-KWA (Homo sapiens, UniProt Q14671 828-1176, C1007K;R1008W;Q1011A)
In short: as §1

PUM1 PUF domain R5-MYC = PUM1 PUF domain R5-MYC (Homo sapiens, UniProt Q14671 828-1176, C1007M;R1008Y;Q1011C)
In short: as §1

PUM1 PUF domain R5-FHK = PUM1 PUF domain R5-FHK (Homo sapiens, UniProt Q14671 828-1176, C1007F;R1008H;Q1011K)
In short: as §1

PUM1 PUF domain R5-KHH = PUM1 PUF domain R5-KHH (Homo sapiens, UniProt Q14671 828-1176, C1007K;R1008H;Q1011H)
In short: as §1

PUM1 PUF domain R7-RGF = PUM1 PUF domain R7-RGF (Homo sapiens, UniProt Q14671 828-1176, S1079R;N1080G;E1083F)
In short: as §1

PUM1 PUF domain R4-MHW = PUM1 PUF domain R4-MHW (Homo sapiens, UniProt Q14671 828-1176, N971M;Q975W)
In short: as §1

Question: Which binding signal (PUM1 PUF domain R1-KLC) does the source give for “GGCUAGAACUAGUGGAUCCCCCGGCGCCCGGCGGCUCGAGCCCGGGUAAGUGUAAAUUGUCUGCAUGCCGCCGGGCGCCAUGCCUGCAGGUCGACUCUAGAAAACAUG” here?
Answer: 5.07 log2 enrichment (interaction score)

Question: Which binding signal (PUM1 PUF domain R8-KYK) does the source give for “GGCUAGAACUAGUGGAUCCCCCGGCGCCCGGCGGCUCGAGCCCGGGUAAGUGUAAAUAGUCUGCAUGCCGCCGGGCGCCAUGCCUGCAGGUCGACUCUAGAAAACAUG” here?
Answer: 2.92 log2 enrichment (interaction score)

Question: What about the binding signal (PUM1 PUF domain R5-PRS) of the same sequence?
Answer: 4.36 log2 enrichment (interaction score)

Question: What about the binding signal (PUM1 PUF domain R8-GHR) of the same sequence?
Answer: 1.48 log2 enrichment (interaction score)

Question: What about the binding signal (PUM1 PUF domain R8-RYW) of the same sequence?
Answer: 4.31 log2 enrichment (interaction score)

Question: What about the binding signal (PUM1 PUF domain R5-KYC) of the same sequence?
Answer: 5.13 log2 enrichment (interaction score)

Question: And the binding signal (PUM1 PUF domain R5-FRW)?
Answer: 1.07 log2 enrichment (interaction score)

Question: What about the binding signal (PUM1 PUF domain R4-DRC) of the same sequence?
Answer: 5.15 log2 enrichment (interaction score)

Question: And the binding signal (PUM1 PUF domain R6-VFI)?
Answer: 3.71 log2 enrichment (interaction score)

Question: And the binding signal (PUM1 PUF domain R4-WAA)?
Answer: 1.39 log2 enrichment (interaction score)

Question: For “GGCUAGAACUAGUGGAUCCCCCGGCGCCCGGCGGCUCGAGCCCGGGUAAGUGUAAUUAGUCUGCAUGCCGCCGGGCGCCAUGCCUGCAGGUCGACUCUAGAAAACAUG”, which binding signal (PUM1 PUF domain R3-SNR) is on record?
Answer: 3.93 log2 enrichment (interaction score)

Question: And the binding signal (PUM1 PUF domain R3-LSC)?
Answer: 2.84 log2 enrichment (interaction score)

Question: What about the binding signal (PUM1 PUF domain R3-MSR) of the same sequence?
Answer: 2.82 log2 enrichment (interaction score)

Question: With “GGCUAGAACUAGUGGAUCCCCCGGCGCCCGGCGGCUCGAGCCCGGGUAAGUCUAAAUAGUCUGCAUGCCGCCGGGCGCCAUGCCUGCAGGUCGACUCUAGAAAACAUG” as the sequence, how does the binding signal (PUM1 PUF domain R7-ENR) read?
Answer: 3.14 log2 enrichment (interaction score)

Question: For “GGCUAGAACUAGUGGAUCCCCCGGCGCCCGGCGGCUCGAGCCCGGGUAAGUGUGAAUAGUCUGCAUGCCGCCGGGCGCCAUGCCUGCAGGUCGACUCUAGAAAACAUG”, which binding signal (PUM1 PUF domain R5-PRS) is on record?
Answer: 1.55 log2 enrichment (interaction score)

Question: What about the binding signal (PUM1 PUF domain R5-KWA) of the same sequence?
Answer: 2.43 log2 enrichment (interaction score)

Question: And the binding signal (PUM1 PUF domain R5-MYC)?
Answer: 4.74 log2 enrichment (interaction score)

Question: And the binding signal (PUM1 PUF domain R5-FHK)?
Answer: 3.51 log2 enrichment (interaction score)

Question: What about the binding signal (PUM1 PUF domain R5-KHH) of the same sequence?
Answer: 2.08 log2 enrichment (interaction score)

Question: Which results are given for “GGCUAGAACUAGUGGAUCCCCCGGCGCCCGGCGGCUCGAGCCCGGGUAAGUGUAAGUAGUCUGCAUGCCGCCGGGCGCCAUGCCUGCAGGUCGACUCUAGAAAACAUG”?
Answer: binding signal (PUM1 PUF domain R3-SNR): 0.8 log2 enrichment (interaction score); binding signal (PUM1 PUF domain R3-MSR): 3.44 log2 enrichment (interaction score)

Question: What does the source list for “GGCUAGAACUAGUGGAUCCCCCGGCGCCCGGCGGCUCGAGCCCGGGUAAGCGUAAAUAGUCUGCAUGCCGCCGGGCGCCAUGCCUGCAGGUCGACUCUAGAAAACAUG”?
Answer: binding signal (PUM1 PUF domain R8-KYK): 3.86 log2 enrichment (interaction score); binding signal (PUM1 PUF domain R8-GHR): 3.27 log2 enrichment (interaction score); binding signal (PUM1 PUF domain R8-RYW): 5.69 log2 enrichment (interaction score)

Question: “GGCUAGAACUAGUGGAUCCCCCGGCGCCCGGCGGCUCGAGCCCGGGUAAGUUUAAAUAGUCUGCAUGCCGCCGGGCGCCAUGCCUGCAGGUCGACUCUAGAAAACAUG” was tested. Which binding signal (PUM1 PUF domain R7-RGF) did it give?
Answer: 3.87 log2 enrichment (interaction score)

Question: For “GGCUAGAACUAGUGGAUCCCCCGGCGCCCGGCGGCUCGAGCCCGGGUAAGUGUCAAUAGUCUGCAUGCCGCCGGGCGCCAUGCCUGCAGGUCGACUCUAGAAAACAUG”, which binding signal (PUM1 PUF domain R5-FRW) is on record?
Answer: 3.47 log2 enrichment (interaction score)

Question: With “GGCUAGAACUAGUGGAUCCCCCGGCGCCCGGCGGCUCGAGCCCGGGUAAGUGUUAAUAGUCUGCAUGCCGCCGGGCGCCAUGCCUGCAGGUCGACUCUAGAAAACAUG” as the sequence, how does the binding signal (PUM1 PUF domain R5-MYC) read?
Answer: 2.86 log2 enrichment (interaction score)

Question: And the binding signal (PUM1 PUF domain R5-KYC)?
Answer: 5.51 log2 enrichment (interaction score)

Question: What about the binding signal (PUM1 PUF domain R5-FRW) of the same sequence?
Answer: 3.35 log2 enrichment (interaction score)

Question: And the binding signal (PUM1 PUF domain R5-FHK)?
Answer: 4.76 log2 enrichment (interaction score)

Question: Which results are given for “GGCUAGAACUAGUGGAUCCCCCGGCGCCCGGCGGCUCGAGCCCGGGUAAGUGUAUAUAGUCUGCAUGCCGCCGGGCGCCAUGCCUGCAGGUCGACUCUAGAAAACAUG”?
Answer: binding signal (PUM1 PUF domain R4-MHW): 3.93 log2 enrichment (interaction score); binding signal (PUM1 PUF domain R4-WAA): 4.4 log2 enrichment (interaction score)
